Anthrax LF prot = anthrax lethal factor protease inhibition. multiplex microsphere protease cleavage assay, LF. P15917. 360,000 compounds, 0.12% hits. inhibition, % at 10 µM; in the data active means inhibition above about 30%; inconclusive means no clear call, values can overlap the other calls; further: plate controls were buffer without enzyme for full effect and enzyme alone for no effect
MazF activator = increases E. coli MazEF RNase cleavage of RNA; P0AE70; FAM/BHQ RNA-DNA oligo cleavage fluorescence, 5 h; activation, % at 20 µM; 350,000 compounds, 0.32% hits; AID 504720; in the data active means activation above about 50%
Bead autofluor = counter-screen for toxin protease inhibitors: compound fluorescence | compound autofluorescence counterscreen, microsphere flow cytometry; active compounds read high | fluorescence intensity (concentration not given with the values) | 360,000 compounds, 3.1% hits; in the data active means fluorescence intensity above about 16000; inconclusive means no clear call, values can overlap the other calls
BoNT F protease = BoNT F light chain protease inhibition; 360,000 compounds, 0.22% hits; Multiplex microsphere protease cleavage assay, flow cytometry; AID 588497; inhibition, % at 10 µM; in the data active means inhibition above about 35%, passing the limit was not always enough; inconclusive means no clear call, values can overlap the other calls; further: plate controls were buffer without enzyme for full effect and enzyme alone for no effect
BoNT A protease = blocks Botulinum neurotoxin A light chain protease; multiplex microsphere protease substrate cleavage, flow cytometry; inhibition, % at 10 µM; 360,000 compounds, 0.17% hits; in the data active means inhibition above about 30%; inconclusive means no clear call, values can overlap the other calls; further: plate controls were buffer without enzyme for full effect and enzyme alone for no effect
BoNTA LC inh 1 = blocks botulinum neurotoxin A light chain protease; shares compounds with BoNT F protease; multiplex microsphere protease assay, flow cytometry; inhibition, % at 10 µM; 720 compounds, 3% hits; AID 602139; in the data active means inhibition above about 32%
BoNT-F LC CP1 = BoNT/F light chain protease inhibition. multiplex microsphere protease cleavage assay, flow cytometry. AID 602140. 720 tested, under 10 active. shares compounds with BoNT F protease. inhibition, % at 10 µM
LF protease CP1 = blocks anthrax lethal factor protease. multiplex microsphere protease cleavage assay, LF. shares compounds with BoNT F protease. inhibition, % at 10 µM. 720 tested, under 10 active
* marks the source's active call; other numbers are inactive results; i = inactive; ? = inconclusive; . = not tested or not shown. An excerpt weighted towards active compounds, which were near 3.7% of everything screened. Unless noted, how the calls were made is not given here.

SMILES	Anthrax LF prot	MazF activator	Bead autofluor	BoNT F protease	BoNT A protease	BoNTA LC inh 1	BoNT-F LC CP1	LF protease CP1
COc1ccc([C@@H](O)[C@@H](N)c2ccccc2)cc1	38*	9	3097	?	0	0	1	1
CCOc1ccc(OCCC(=O)OCC(=O)N2CCN(S(=O)(=O)c3ccc(Cl)cc3)CC2)cc1	4	-1	6490	-3	-2	.	.	.
CCN1C(=O)[C@H]2[C@@H](c3ccc(-c4ccccc4)cc3)N3CCC[C@@]3(C(=O)OC)[C@H]2C1=O	-4	-1	2855	-1	0	.	.	.
Cc1ccc(CSc2nc3ccncc3[nH]2)cc1	-1	3	5911	0	0	.	.	.
CCOC(=O)c1c(C)[nH]c(C(=O)CSc2nc(C)cc(C)n2)c1C	-2	6	3116	-7	0	.	.	.
Clc1ccc(/C=C/c2ncc[nH]2)c(Cl)c1	-8	-3	3685	40*	5	0	-6	-1
CCN(CC)S(=O)(=O)c1cccc(NC(=O)COC(=O)CCc2nc3ccccc3s2)c1	-4	-3	11545	-12	0	.	.	.
COc1ccc(CNC(=O)COC(=O)c2ccc(S(=O)(=O)NCc3ccco3)cc2)cc1	4	-1	3936	0	-1	.	.	.
Cc1cc2cc(CNC(=O)CC(C)C)ccc2n1C	34*	0	17533*	13	31*	0	-7	-2
CCOC(=O)c1c(NC(=O)Nc2ccc(Cl)cc2)sc(C)c1C	41*	6	27117*	i	-30	-1	1	-6
Nc1ccn([C@@H]2O[C@H](CNCC3=CCOc4ccc(O)cc43)[C@@H](O)[C@H]2O)c(=O)n1	-1	10	3579	-8	0	.	.	.
Cn1c(C2CC(=O)N(Cc3ccccc3)C2)nc2ccccc21 (centres undefined)	-9	0	6439	-7	-1	.	.	.
CCOC(=O)c1[nH]c(C)c(C(=O)Nc2ccc(C)c(F)c2)c1C	-4	-14	10824	3	0	.	.	.
CCOC1(OCC)OC(c2ccccc2)=C(C#N)C(C=Cc2ccccc2)C1(OCC)OCC (centres undefined)	-5	4	3973	8	0	.	.	.
O=C(Nc1nc2c(s1)CN(Cc1ccccc1)CC2)c1cccc(S(=O)(=O)N2CCc3ccccc32)c1	30*	-149	13649	5	20	8	13	6
Cc1sc(NC(=O)COc2ccccc2)c(C#N)c1C	1	3	5542	-6	0	.	.	.
CN(C)C(=O)c1cn(CCC#N)nc1-c1ccc2ccccc2c1	12	-1	3918	52*	0	-1	-12	0
COc1ccc(Cn2c(=S)[nH]c3cc(OC)c(OC)cc3c2=O)cc1	-2	0	3250	3	0	.	.	.
COc1ccc(C(O)P(=O)(Oc2ccccc2)Oc2ccccc2)cc1 (centres undefined)	8	-5	3061	5	10	.	.	.
C=CCn1c(N2CCCC2)nc2c1c(=O)n(C)c(=O)n2C	44*	1	3562	16	0	1	-2	4
O=[N+]([O-])c1ccc(-c2cn3c(n2)CCC3)cc1	4	8	?	37*	-4	1	-5	-4
CCC(c1nc2ccccc2c(=O)n1CCCn1ccnc1)N1C(=O)c2ccccc2C1=O (centres undefined)	-2	-8	8911	8	1	.	.	.
COc1ccc(S(=O)(=O)NC(C)C(=O)N2CCCC2)cc1Cl (centres undefined)	31*	1	3107	?	2	0	16	-2
N/C(=N\OC(=O)c1ccccc1Cl)c1ccc(Cl)cc1	0	3	2613	-6	0	.	.	.
O=C(CCC(=O)N1CCN(c2ccc(F)cc2)CC1)N1CCN(c2ccc(F)cc2)CC1	12	3	3564	41*	1	-2	-11	2
SMILES	Anthrax LF prot	MazF activator	Bead autofluor	BoNT F protease	BoNT A protease	BoNTA LC inh 1	BoNT-F LC CP1	LF protease CP1
O=[N+]([O-])c1ccc(Sc2cccc3cccnc23)c2cccnc12	30*	8	4230	8	24	17	4	13
Clc1cccc(Cl)c1-c1noc(CN2CCOCC2)n1	36*	7	4349	?	?	0	-1	-3
Cc1nc2nc(Cc3ccccc3)[nH]n2c(=O)c1Cl	3	-4	4787	32	1	1	-5	1
O=C1c2ccccc2C(=O)N1CCn1ccnc1	14	7	3914	41*	0	0	0	1
Cc1ccccc1NC(=O)c1cccc(C(=O)Nc2ccccc2C)c1	-7	2	4155	?	4	.	.	.
COc1ccc(C2=NN(C(=O)CN3CCCCC3)C(c3ccc(OC)cc3)C2)cc1 (centres undefined)	-2	7	4424	?	?	.	.	.
COc1cccc(N2CC(O)Cn3c2nc2c3c(=O)[nH]c(=O)n2C)c1 (centres undefined)	4	6	3007	41*	7	1	-2	0
COc1ccc(C(=O)NCC2CCCO2)cc1 (centres undefined)	0	-4	2090	36*	2	0	-1	-2
COC(=O)c1sccc1NC(=O)c1ccc(C)s1	-15	3	10271	5	-1	.	.	.
Cc1ccc(C=Nc2ccccc2C(N)=O)s1	0	-2	2547	1	0	.	.	.
CNC(=O)C1CC(=O)N(c2ccc(OCC(=O)Nc3ccccc3)cc2)C1 (centres undefined)	-8	4	3727	-3	-1	.	.	.
Cc1ccc(C(=O)NCC(=O)Nc2ccc(S(=O)(=O)Nc3cc(C)nc(C)n3)cc2)cc1	-4	-2	2918	-2	0	.	.	.
N#Cc1ccc(-c2ccco2)nc1SCC(=O)c1ccc(Cl)cc1	41*	-114	3776	?	55*	18	-3	12
COc1cccc2nc3c(C(=O)NCCN(C)C)cccc3cc12	3	-10	3587	-14	2	.	.	.
Brc1cccc(OCCCCN2CCCCC2)c1	-2	1	2936	35*	4	0	5	3
O=S(=O)(Cc1ccccc1)Nc1ccccc1	9	7	3618	-13	0	.	.	.
Cc1cc(C(=O)N2CCCC(C)(C(=O)NS(=O)(=O)C3CC3)C2)n(C(C)(C)C)n1 (centres undefined)	0	.	4036	1	0	.	.	.
Cc1onc(-c2ccccc2)c1C(=O)N1CCCN2C(=O)c3ccccc3C21 (centres undefined)	-3	0	5529	1	0	1	-1	2
